# Results published in PubChem BioAssay (NCI).
# About 83,000 compounds went through this panel and 20% of them were active in at least one assay; those are over-represented in the sample as a whole.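 For each line, cells grew in 96-well plates with the test compound present at a single concentration for 48 hours.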 Unmarked numbers belong to inactive results. Calls of active or inactive are those of the source. How the source made its calls: active means growth percent below 10; inactive means the rest.
# Legend:
# Test in all cases: NCI-60 one-dose screen, 48 h (100 = growth as untreated, 0 = no growth, -100 = all killed)
# Conditions in all cases: 10 µM unless noted
# RPMI-8226 leukemia = test system: RPMI-8226 leukemia
# OVCAR-8 ovarian = test system: OVCAR-8 ovarian
# OVCAR-5 ovarian = test system: OVCAR-5 ovarian
# OVCAR-4 ovarian = test system: OVCAR-4 ovarian
# SK-OV-3 ovarian = test system: SK-OV-3 ovarian
# IGROV1 ovarian = test system: IGROV1 ovarian
# OVCAR-3 ovarian = test system: OVCAR-3 ovarian
# HS 578T breast = test system: HS 578T breast
# NCI/ADR-RES ovarian = test system: NCI/ADR-RES ovarian
# T-47D breast = test system: T-47D breast
# BT-549 breast = test system: BT-549 breast
# MDA-MB-435 melanoma = test system: MDA-MB-435 melanoma
# SW-620 colon = test system: SW-620 colon
# MCF7 breast = test system: MCF7 breast
# HCT-116 colon = test system: HCT-116 colon
# HCC-2998 colon = test system: HCC-2998 colon
# KM12 colon = test system: KM12 colon
Compound,growth (RPMI-8226 leukemia),growth (OVCAR-8 ovarian),growth (OVCAR-5 ovarian),growth (OVCAR-4 ovarian),growth (SK-OV-3 ovarian),growth (IGROV1 ovarian),growth (OVCAR-3 ovarian),growth (HS 578T breast),growth (NCI/ADR-RES ovarian),growth (T-47D breast),growth (BT-549 breast),growth (MDA-MB-435 melanoma),growth (SW-620 colon),growth (MCF7 breast),growth (HCT-116 colon),growth (HCC-2998 colon),growth (KM12 colon)
N#Cc1c(-c2ccc(Cl)cc2)cc(-c2cc3ccccc3o2)nc1SCC(=O)c1ccc(Cl)cc1,83.6%,104%,88.4%,104%,103%,71.5%,104%,96.3%,97.9%,108%,112%,104%,94.2%,112%,94.1%,102%,94.9%
C=C(C)[C@@H]1CC[C@]2(C(=O)OCCOCCOCC[P+](c3ccccc3)(c3ccccc3)c3ccccc3)CC[C@]3(C)[C@H](CC[C@@H]4[C@@]5(C)CC[C@H](OC(=O)C(Cl)Cl)C(C)(C)[C@@H]5CC[C@]43C)[C@@H]12,-39.3% (active),5.47% (active),39.3%,-0.899% (active),-8.97% (active),6.43% (active),-43.9% (active),21.3%,50.2%,-21.2% (active),-89.4% (active),-62.5% (active),5.87% (active),1.7% (active),-84.1% (active),12.1%,-55.7% (active)
CN1CCN(S(=O)(=O)O[C@@H]2C(=O)N(c3cc4c5ccccc5ccc4c4ccccc34)[C@H]2c2ccc(F)cn2)CC1,79.7%,85.7%,108%,99.1%,97.9%,87.8%,88.4%,84.1%,92.2%,78.9%,95.8%,98.1%,98.2%,87.4%,85.3%,90.4%,91.1%
S=C(Nc1ccccc1)c1ccccn1,56.5%,91.2%,88.9%,100%,90.9%,1.38% (active),67.7%,101%,93.1%,96.6%,90.5%,103%,89.6%,77.5%,92.5%,,99.8%
Nc1ccc2c(c1)C(=O)C(=O)c1c-2nc2ccccn12,14.7%,8.18% (active),-47.4% (active),-95.4% (active),30.7%,-40.3% (active),-19.8% (active),-6.56% (active),11.7%,-53.5% (active),-34.6% (active),-87.3% (active),4.01% (active),-54.7% (active),1.3% (active),19.4%,20%
Nc1c(C(=O)Nc2cccc3ccccc23)sc2nc3c(cc12)CCCCC3,24.9%,21.4%,44.1%,56.6%,29.1%,44.3%,-25.2% (active),30%,20.3%,46.7%,12.6%,-32.2% (active),24.3%,17.7%,8.52% (active),33.1%,22.8%
Oc1ccccc1-c1nc2c3ccccc3c3ccccc3c2o1,75.5%,89%,114%,76.4%,90.4%,74.1%,97.2%,89.5%,94.5%,78.9%,103%,99.3%,68.4%,62.4%,80.7%,103%,93.3%
COc1ccc2c(c1)Oc1nc(N)c(C#N)c(N)c1C2Sc1ccc(O)cc1 (configuration not stated),53.4%,102%,118%,88.8%,104%,62%,79.7%,109%,106%,50.7%,92.4%,99.5%,68.6%,33.6%,89.6%,98.5%,97.9%
O=S(=O)(O)c1ccc(N=NSc2ccc3ccccc3c2)cc1,91.7%,108%,106%,101%,112%,93.2%,98.6%,98.7%,96.4%,82.2%,94%,99.9%,96.5%,98.9%,85.8%,97.2%,98.6%
